# Screen size: about 310,000 compounds; about 14,000 (4.5%) showed an effect of 50% or more. The effect is printed as a negative number. What follows is part of a selection rich in strong results, with near analogues and random picks from the rest.
# Biological target: human ether-à-go-go-related gene (hERG) potassium channel (human, UniProt Q12809)
# Experiment: primary screen, population patch clamp on CHO cells stably expressing hERG; higher = less effect of the substance
# 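Further: peak tail current of the secondary pulse compared with the same well before compound.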
# Chain of human ether-à-go-go-related gene (hERG) potassium channel (Q12809 whole entry, looked up): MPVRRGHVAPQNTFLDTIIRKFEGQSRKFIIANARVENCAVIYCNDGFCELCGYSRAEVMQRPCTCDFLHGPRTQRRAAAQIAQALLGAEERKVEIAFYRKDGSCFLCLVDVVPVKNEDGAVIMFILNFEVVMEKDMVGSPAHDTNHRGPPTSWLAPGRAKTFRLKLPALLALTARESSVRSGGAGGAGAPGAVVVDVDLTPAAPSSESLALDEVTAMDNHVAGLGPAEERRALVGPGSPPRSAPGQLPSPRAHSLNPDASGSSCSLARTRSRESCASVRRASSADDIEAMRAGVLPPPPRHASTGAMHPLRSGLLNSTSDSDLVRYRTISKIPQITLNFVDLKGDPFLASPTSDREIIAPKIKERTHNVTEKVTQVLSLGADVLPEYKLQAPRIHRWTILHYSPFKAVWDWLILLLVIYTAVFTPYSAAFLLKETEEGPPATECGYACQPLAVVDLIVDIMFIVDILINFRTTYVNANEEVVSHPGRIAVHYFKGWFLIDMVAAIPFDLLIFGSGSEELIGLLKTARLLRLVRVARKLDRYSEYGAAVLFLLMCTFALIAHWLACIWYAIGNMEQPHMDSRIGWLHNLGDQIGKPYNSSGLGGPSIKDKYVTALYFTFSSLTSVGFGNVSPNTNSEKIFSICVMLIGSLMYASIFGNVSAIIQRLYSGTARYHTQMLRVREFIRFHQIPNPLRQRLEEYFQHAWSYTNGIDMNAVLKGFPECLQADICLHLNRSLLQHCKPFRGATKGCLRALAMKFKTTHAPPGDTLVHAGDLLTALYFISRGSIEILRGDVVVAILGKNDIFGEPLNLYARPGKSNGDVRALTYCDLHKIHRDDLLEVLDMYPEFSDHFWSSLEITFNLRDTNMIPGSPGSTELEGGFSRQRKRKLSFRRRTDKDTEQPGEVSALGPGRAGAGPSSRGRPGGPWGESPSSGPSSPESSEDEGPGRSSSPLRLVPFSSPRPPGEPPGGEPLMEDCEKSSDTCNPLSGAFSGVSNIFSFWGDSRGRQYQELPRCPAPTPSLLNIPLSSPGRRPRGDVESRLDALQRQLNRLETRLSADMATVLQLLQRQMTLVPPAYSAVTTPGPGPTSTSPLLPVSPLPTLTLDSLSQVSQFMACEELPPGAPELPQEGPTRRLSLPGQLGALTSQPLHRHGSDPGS
row,Structure (SMILES),"hERG current change (%, negative = inhibition) at 10uM"
1,CCOCCn1c(CN2CCCC(C)C2)nc2c1c(=O)n(C)c(=O)n2C (centres unmarked),11.7%
2,Cc1cc(Cl)ccc1OCC(=O)Nc1cccc(S(=O)(=O)N2CCCC2)c1,-1.87%
3,CCOc1ccc2[nH]c3c(N4CCc5ccccc5C4)ncnc3c2c1,5.49%
4,COc1ccc(Cn2c(=O)oc3ccc(C)cc32)cc1,1.22%
5,COc1ccc(Cn2nnnc2CN2CCN(c3ccc(OC)cc3)CC2)cc1,-3.66%
6,CCOC(=O)c1cccc(NC(=O)CCn2cccc2)c1,-27.7%
7,C[C@@H](NCCc1ccc(O)cc1)[C@@H](O)c1ccc(O)cc1.Cl,-11.5%
8,O=C(COC(=O)C1=NN(c2ccccc2)C(=O)CC1)Nc1ccc([N+](=O)[O-])cc1C(F)(F)F,5.08%
9,Cc1ccc(C(=O)N2CCN(c3ccc(NC(=O)Cc4ccccc4)cc3)CC2)cc1,-71.5%
10,Brc1ccc([C@H]2CN3CCSC3=N2)cc1.O=C(O)C(=O)O,-35.7%
11,CCOc1ccccc1N1CC(C(=O)Nc2ccc(S(=O)(=O)N3CCCCC3)cc2)CC1=O (centres unmarked),-3.91%
12,CCOC(=O)CSc1nc2ccccc2c(=O)n1C,10.1%
13,CCOc1ccc(-n2ccnc2SCC(=O)Nc2nnc(CC)s2)cc1,-11.9%
14,COc1ccc(O)c(CN2CCN(CCc3ccccc3)C(CCO)C2)c1 (centres unmarked),-54.6%
15,CCN(CC)c1ccc(N2C(=NC(=O)C3CCCO3)SC3CS(=O)(=O)CC32)cc1 (centres unmarked),3.6%
16,CCN1CCN(c2cc(C)c3cc(NC(=S)N4CCOCC4)ccc3n2)CC1,-23.4%
17,CC(c1nnnn1C(C)(C)C)N(Cc1cccnc1)Cc1ccccc1Cl (centres unmarked),-52.3%
18,O=C(NCCc1ccccc1)c1ccc(Cl)cc1[N+](=O)[O-],-0.169%
19,CCOC(=O)C1(CCOC)CCN(Cc2nc(C(C)C)cs2)CC1,41%
20,COc1ccc(OC)c(CN2CCCC(C(=O)c3sccc3C)C2)c1 (centres unmarked),-63.9%
21,Cc1ccc(OCC(O)CN2CCN(c3ccccc3)CC2)cc1 (centres unmarked),-38.6%
22,O=C(Nc1ccc(F)c(Cl)c1)c1ccccc1,0.672%
23,CCOC(=O)N1CCN(C(=O)c2cnc3n(c2=O)CCS3)CC1,7.34%

row,Structure (SMILES),"hERG current change (%, negative = inhibition) at 10uM"
1,Cc1ccc(CSc2nnc(-c3ccccn3)n2C)cc1,-3.39%
2,CCc1cc(C(=O)Cc2ccc(F)cc2)c(O)cc1O,-12.7%
3,N/C(=N\N=C\c1ccco1)SC1CC(=O)N(c2ccccc2)C1=O (centres unmarked),17.1%
4,COc1cccc(CC2(CO)CCCN(Cc3sc(N4CCCC4)nc3Cl)C2)c1 (centres unmarked),-27.2%
5,Cc1cc(C(F)(F)F)c2sc(N)nc2n1,5.61%
6,O=[N+]([O-])c1ccc(/C=C/c2ccc3ccccc3n2)cc1,5.95%
7,COc1ccc(CCC(C)N2CCc3ccccc3C2)cc1 (centres unmarked),-61.7%
8,COc1ccc(-n2c(Cc3cccn3C)nnc2SCC(=O)Nc2ccccc2F)cc1,-53.7%
9,CC(NCC(O)COCc1ccc(Cl)cc1)c1ccccc1.Cl (centres unmarked),-43.1%
10,COc1cc(-c2noc(C)c2C(=O)NCCc2c[nH]c3ccccc23)cc(OC)c1OC,0.397%
11,CC(NCc1ccc([N+](=O)[O-])cc1)C1COc2ccccc2O1.O=C(O)C(=O)O (centres unmarked),-66.2%
12,COc1cc(CN2CCC(C(N)=O)CC2)ccc1OCc1ccccc1.O=C(O)C(=O)O,-39.9%
13,COc1ccc(NC(=O)c2cccc([N+](=O)[O-])c2)cc1,13%
14,Cn1c(N2CCN(C(=O)Nc3ccc(F)cc3)CC2)nc2ccccc21,-55.8%
15,COc1cc(NC(=O)c2ccc3c(SCC(=O)O)c4c(nc3c2)CCCC4)cc(OC)c1OC,12.3%
16,CCOC(=O)C(Sc1nnc2c3ccccc3n(CC)c2n1)C(=O)OCC,-28.7%
17,Cc1cc(N(C)C)c(C#N)c(N2CCCCC2)n1,-4.92%
18,CC(NCc1ccc(S(N)(=O)=O)cc1)C(=O)Nc1cccc(Cl)c1 (centres unmarked),-8.15%
19,CCN1C(=O)c2cccc3c(S(=O)(=O)N(C(=O)c4ccncc4)c4ccc(OC)cc4)ccc1c23,-7.51%
20,CN=C(Nc1ccccc1OC)SC1CC(=O)N(c2ccc(C(=O)OC)cc2)C1=O (centres unmarked),-12.5%
21,COc1cc2cnc(-c3ccccc3)c(-c3cc(OC)c(OC)c(OC)c3)c2cc1OC,-0.323%
22,Br.Cc1nc(C)c(-c2csc(Nc3cccc(O)c3)n2)s1,6.25%
23,Cc1cc(Cl)ccc1NC(=S)N1CCN(C(=O)c2ccco2)CC1,-8.95%

row,Structure (SMILES),"hERG current change (%, negative = inhibition) at 10uM"
1,COc1ccc(CNC(=O)c2ccc3c(=O)n(CCCN4CCCC4=O)c(=S)[nH]c3c2)cc1,19%
2,CCc1ccc2nc(N(CCN(C)C)C(=O)c3ccc4ncsc4c3)sc2c1.Cl,-60.6%
3,O=C(Nc1ccc2oc(-c3cccnc3)nc2c1)c1ccco1,-33.2%
4,Cc1c2cnn(CC(=O)NCCCN3CCCCC3)c(=O)c2c(C)n1Cc1ccccc1,9.96%
5,O=C(CSc1nc2ccc(Cl)cc2[nH]1)N1CCN(C(=O)c2ccco2)CC1,-56.1%
6,CN(CCc1ccccn1)Cc1ccc(Cl)cc1Cl,-64.3%
7,Cc1cc(C)c(S(=O)(=O)N2CCN(C(=O)CCn3nc(C)c(C)c3C)CC2)c(C)c1,-35.8%
8,CCCCCn1c(SCC(=O)OC)nc2c1c(=O)[nH]c(=O)n2C,-60.7%
9,CCc1c(C)nc2cc(-c3cc(OC)cc(OC)c3)nn2c1N1CCCC1,-2.11%
10,COC(=O)c1[nH]c2cc(OC)ccc2c1NC(=O)CCN1CCN(c2cccc(C)c2C)CC1,-16.4%
11,CCOc1ccc2[nH]c(=O)c(CN(Cc3cccnc3)C(=O)Nc3ccccc3OC)cc2c1,-6.63%
12,COc1ccc(Cl)cc1NC(=O)COC(=O)c1c(-c2ccccc2)noc1C,-2.53%
13,CC(=O)Oc1ccc(/C=N/NC(=O)CCSc2ccccc2)cc1,-8.83%
14,COc1ccc(CCNC(=O)CNCC2CCCO2)cc1OC.O=C(O)C(=O)O (centres unmarked),14.1%
15,COc1ccc(NC(=O)CCOc2ccccc2)c(OC)c1,1.87%
16,CC1CCCC(C)N1CCCNC(=O)c1ccc2nc(N3CCOCC3)sc2c1 (centres unmarked),-10.3%
17,Cc1n[nH]c(=S)n1/N=C/c1ccc(OCc2ccc(Cl)cc2Cl)cc1,11.1%
18,O=C(Nc1cccc(Cl)c1)c1cncn1-c1ccc(F)cc1,-68.1%
19,COc1ccc(C(=O)N2CCN(CCc3ccccn3)CC2)cc1.Cl,-77.3%
20,CS(=O)(=O)n1nc(-c2ccco2)nc1N,20.3%
21,CC(C)Oc1ccc(/C(O)=C2/C(=O)C(=O)N(CCN3CCOCC3)C2c2ccccc2)cc1 (centres unmarked),13.6%
22,Cc1cc(C)n2nc(C(=O)OCCOc3ccc(Br)cc3)nc2n1,-55.3%
23,COc1ccc(N2CCN(C(=O)c3cc4c(=O)n(Cc5ccccc5)ccc4nc3C)CC2)cc1,-55.2%

row,Structure (SMILES),"hERG current change (%, negative = inhibition) at 10uM"
1,O=C(c1noc2c1CCCC2)N1CCCCC1,-0.65%
2,COc1cccc(CN(CC(=O)NCc2ccc(F)cc2)C(=O)c2ccco2)c1,-39.2%
3,O=C(Nc1cccc(S(=O)(=O)NC2=NCCC2)c1)c1ccc(=O)[nH]c1,10.7%
4,CCCN1CCN(CCCNC(=O)Cn2cc3c(n2)CCCC3)CC1,-7.41%
5,F[B-](F)(F)F.OCCC[NH+]=c1cc(-c2ccccc2)oc2ccc(Cl)cc12,-79.1%
6,O=C(NC(NC(=S)Nc1ccccc1)C(Cl)(Cl)Cl)c1cccc(Cl)c1 (centres unmarked),7.91%
7,CN(C)C(=S)Nc1ccc([N+](=O)[O-])cc1,-0.053%
8,CCN(CC)CCNc1ccc(Cl)cc1[N+](=O)[O-].Cl,-61.6%
9,CC(=O)c1cccc(NC(=O)COC(=O)CCc2ccc(S(=O)(=O)N3CCOCC3)cc2)c1,6.05%
10,CCn1cc(C(=O)O)c(=O)c2cc(F)c(N3CCN(C(=S)NC(=O)c4ccccc4)CC3)cc21,13.7%
11,CCOc1ccc(NC(=S)N2CCCN(Cc3cc(C)ccc3C)C2)cc1,-57.8%
12,CC(C)C(NS(=O)(=O)c1ccc2c(c1)OCCO2)C(=O)NCCc1ccccn1 (centres unmarked),6.06%
13,Cc1ccc(NC(=O)COC(=O)c2ccc3c(c2)OCCO3)cc1S(=O)(=O)N1CCOCC1,6.16%
14,Cc1cccc(NC(=O)CN2CCN(C(=O)c3c(C)nn(Cc4ccccc4)c3C)CC2)c1C,-20.4%
15,Cc1ccc(C)c(CN2CCC(n3nccc3NC(=O)C3CCCC3)CC2)c1,-69.9%
16,CCN(c1ccccc1)S(=O)(=O)c1ccc(N2CCN(c3ccccc3O)CC2)nc1,-0.538%
17,COc1ccc(CNc2nc3ccccc3n2C)c(OC)c1,-25%
18,COc1cccc(Nc2cc(C)nc3ccccc23)c1,-73.1%
19,CCOCCOC(=O)C1=C(C)NC(=O)NC1c1cc2c(cc1Br)OCO2 (centres unmarked),-30.5%
20,Cc1cc(-c2ccccc2)nc(N2CCC(C(=O)NC(C)C)CC2)n1,4.06%
